Values joined by “and” are separate entries in the source; they are usually repeats but may differ in a detail not shown here. Identical values can stand only once. Results filed as inconclusive are left out. Active and inactive are the calls of the source.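 How the source made its calls, unless noted: active means normalized viability below 100% at a tested concentration; inactive means the rest.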

The nature of test [1]: viability loss in pontine glioma line – cell-based, SU-DIPG-XXV, MIPE5.0, CellTiter-Glo, qHTS, dose response (AID 1347065; cut-off not given, nearly all actives have AC50 up to about 26 µM;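 further: cells exposed to compound for 48 hours before ATP readout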). The note with it: CellTiter-Glo ATP luminescence. On the technique in general: Cellular ATP, detected with luciferase, serves as a proxy for viable cell number.
Test [2] in a line: SU-DIPG-VI glioma cell viability, MIPE4.0 library, CellTiter-Glo luminescence, qHTS (AID 1347066; cut-off not given, nearly all actives have AC50 up to about 30 µM;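 further: cells exposed to compound for 48 hours before readout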). The note with it: CellTiter-Glo ATP luminescence.
A short description of test [3]: JHH-DIPG-1 glioma cell viability, MIPE5.0 library, CellTiter-Glo luminescence, qHTS (AID 1347067; cut-off not given, nearly all actives have AC50 up to about 26 µM;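 further: cells exposed to compound for 48 hours before readout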). The note with it: JHH-DIPG-1 glioma viability, CellTiter-Glo ATP luminescence.
Test [4] in a line: SU-DIPG-XXV glioma cell viability, MIPE5.0 library, qHTS (AID 1347068; cut-off not given, nearly all actives have IC50 up to about 30 µM).
Test [5] in a line: sensitizers of A549 cells to miR-34 induction, primary screen, imaging, A549 dox-inducible miR-34, nuclei and caspase counts (AID 1347080;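 active means compounds whose cell count with miR-34 switched on is under 0.7 times the count with it off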). Conditions: A549 miR-34 inducible, Hoechst nuclei count, 48 h.
Test [6] is described as follows: survival rescue of mitochondrial mutant cells in low glucose, primary screen, MELAS cybrids, Rieske KO mouse fibroblasts, CellTiter-Glo (AID 1508586;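 active means mean z-score across replicates of 1.96 or higher in either the MELAS or the Rieske mutant cell line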;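 further: z relative to plate mean and SD of compound and empty wells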).
Test [7] deals with NAD(+) hydrolase SARM1 (Homo sapiens) (UniProt Q6SZW1). As to the kind of experiment: SARM1 TIR NADase inhibitors, cell lysate, NAD-Glo luminescence (AID 1508614;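 active means compound whose remaining NAD level is above about 45 nM, limit read from the data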). Conditions: SAM-TIR HEK293T lysate NADase, at 1 µM, stronger effect = higher value.
Test [8] concerns the target Mitogen-activated protein kinase 7 (Homo sapiens) (UniProt Q13164). Briefly: ERK5 transactivation activators in reporter cells, primary screen, cell-based, HTS (AID 1508626;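 active means luciferase signal above three times the same-plate solvent-only control wells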;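 further: luciferase driven by Gal4-ERK5 fusion binding five Gal4 sites before minimal TATA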). The note with it: HeLa Gal4-ERK5 transactivation, 18 h, at 5 µM, stronger effect = higher value.
Test [9] in a line: viability rescue of complex I mutant cybrids, primary screen, cell-based, galactose medium, ATP luminescence (AID 1645843;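 active means z-score of at least 1.8 in each of two replicates, scored against plate mean and spread of sample wells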;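 further: positive z means more ATP and so rescue of galactose-driven cybrid death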). Conditions: complex I mutant cybrid cells, 72 h, stronger effect = higher value.
Test [10] can be described thus: phospholipid biosynthesis inhibitors in animal cells, primary screen, cell-based, LOPAC library, screen 4 (AID 1347384; call rule not given here). The note with it: phospholipid biosynthesis inhibition screen, at 10 µM.
Test [11] is described as follows: modifiers of HSF1 nuclear foci, imaging, Selleck Cancer Library (AID 1347162; in the data active means plate-normalised HSF1 focus index below about 0.46). The note with it: human cells, at 10 µM; SSMD: measured here: HSF1 foci SSMD mean; cell count: measured here: cell number; plate-normalised HSF1 focus index: stronger effect = lower value.
The nature of test [12]: ovarian cancer cell viability with rucaparib, profiling panel, oncology-focused library, rucaparib conditional (AID 1508598). The note with it: patient-derived ovarian cancer cells, CellTiter-Glo viability, 144 h, stronger effect = lower value.
The mark [13] stands for this setting: stronger effect = lower value, cell number ratio, induced over uninduced.
The mark [14] stands for this setting: measured here: relative caspase fold change +Dox/-Dox.
Setting [15] is: measured here: total cells with miR-34 induction, stronger effect = lower value.
[16] abbreviates: measured here: total cells without miR-34 induction.
The mark [17] stands for this setting: MELAS cybrid survival, CellTiter-Glo 48 h, stronger effect = higher value.
[18] abbreviates: Rieske KO mouse fibroblast survival, CellTiter-Glo 72 h.

Mitogen-activated protein kinase 7 (Homo sapiens), sequence (Q13164 whole entry, looked up, the tested form may be a part): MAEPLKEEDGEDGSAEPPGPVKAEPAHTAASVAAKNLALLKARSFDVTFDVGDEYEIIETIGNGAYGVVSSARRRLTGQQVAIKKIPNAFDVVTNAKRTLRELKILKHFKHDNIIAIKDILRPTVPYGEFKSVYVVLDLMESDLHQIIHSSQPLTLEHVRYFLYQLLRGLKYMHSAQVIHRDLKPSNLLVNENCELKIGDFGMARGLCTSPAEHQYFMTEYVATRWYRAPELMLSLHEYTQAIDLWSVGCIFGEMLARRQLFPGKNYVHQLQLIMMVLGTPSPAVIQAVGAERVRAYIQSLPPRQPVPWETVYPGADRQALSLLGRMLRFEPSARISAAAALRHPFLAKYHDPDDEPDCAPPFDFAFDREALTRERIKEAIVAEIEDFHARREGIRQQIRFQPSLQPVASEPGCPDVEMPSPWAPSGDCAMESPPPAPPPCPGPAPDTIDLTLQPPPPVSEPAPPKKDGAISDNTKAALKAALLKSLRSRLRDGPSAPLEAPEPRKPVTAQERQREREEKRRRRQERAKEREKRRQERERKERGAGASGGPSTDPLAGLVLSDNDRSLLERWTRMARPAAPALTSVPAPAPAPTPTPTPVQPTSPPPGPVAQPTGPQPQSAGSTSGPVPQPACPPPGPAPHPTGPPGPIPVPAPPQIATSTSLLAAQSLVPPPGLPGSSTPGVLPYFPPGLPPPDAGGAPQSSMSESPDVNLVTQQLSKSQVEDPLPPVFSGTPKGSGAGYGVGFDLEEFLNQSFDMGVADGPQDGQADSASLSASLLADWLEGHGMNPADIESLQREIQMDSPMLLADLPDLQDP
NAD(+) hydrolase SARM1 (Homo sapiens), sequence (Q6SZW1 whole entry, looked up, the tested form may be a part): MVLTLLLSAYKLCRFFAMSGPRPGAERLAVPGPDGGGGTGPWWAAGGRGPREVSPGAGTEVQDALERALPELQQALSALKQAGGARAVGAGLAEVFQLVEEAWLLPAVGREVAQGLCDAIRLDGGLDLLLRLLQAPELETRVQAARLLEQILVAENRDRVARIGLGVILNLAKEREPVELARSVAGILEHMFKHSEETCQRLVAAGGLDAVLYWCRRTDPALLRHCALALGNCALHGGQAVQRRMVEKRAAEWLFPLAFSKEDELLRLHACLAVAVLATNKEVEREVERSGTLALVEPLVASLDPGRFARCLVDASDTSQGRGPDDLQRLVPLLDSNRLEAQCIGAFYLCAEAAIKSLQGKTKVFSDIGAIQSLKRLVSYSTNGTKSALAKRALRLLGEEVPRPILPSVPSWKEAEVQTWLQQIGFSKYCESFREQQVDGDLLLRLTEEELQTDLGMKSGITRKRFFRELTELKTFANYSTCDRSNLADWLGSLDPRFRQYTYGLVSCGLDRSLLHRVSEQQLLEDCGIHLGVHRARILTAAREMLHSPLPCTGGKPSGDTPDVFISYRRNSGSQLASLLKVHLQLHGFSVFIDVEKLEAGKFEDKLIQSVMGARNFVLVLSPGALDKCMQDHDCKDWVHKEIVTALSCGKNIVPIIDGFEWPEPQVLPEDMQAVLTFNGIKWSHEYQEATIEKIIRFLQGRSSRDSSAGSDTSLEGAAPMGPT

`CCC[C@H](N[C@@H](C)C(=O)N1[C@H](C(=O)O)C[C@@H]2CCCC[C@@H]21)C(=O)OCC`: the result in [1], in test [2], in [3] and in test [4] was inactive. Besides, the fold change is 0.917 (inactive) and 0.847 (inactive) in test [5] (setting [13]); 0.846 and 3.59 in test [5] (setting [14]). Further, the cell count in test [5] (setting [15]) is 9000 and 11500; in test [5] (setting [16]) it was 9820 and 13600. Further, the z-score in [6] (setting [17]) was 0.628 (inactive); in test [6] (setting [18]), -0.272. Moreover, in [7], the remaining NAD was 10 nM (inactive). For the same molecule, in test [8], the luciferase signal was 156 AU (inactive).

In the case of `CCCc1cc(C(N)=S)ccn1`, the call in test [1], in [2], in [3] and in test [4] was inactive. Moreover, the fold change in [5] (setting [13]) was 0.877 (inactive) and 0.879 (inactive); in test [5] (setting [14]), 0.726 and 1.06. In addition, the cell count is 7890 and 9370 in [5] (setting [15]); 8990 and 10700 in test [5] (setting [16]). The z-score in test [6] (setting [17]) was -0.334 (inactive) and 1.02 (inactive) and 0.566 (inactive); in test [6] (setting [18]), -0.0512 and 0.419 and 0.177; in test [9], 0.335 (inactive). The remaining NAD in [7] is 10 nM (inactive). For the same molecule, in test [8], the luciferase signal is 96 AU (inactive).

For `NCCS(=O)(=O)O`, the molecule was called inactive in test [1], in test [2], in [3], in test [4] and in [10]. The fold change in test [5] (setting [13]) is 0.992 (inactive) and 0.904 (inactive); in test [5] (setting [14]), 1.43 and 3.02. Moreover, the cell count was 10100 and 12500 in test [5] (setting [15]); 10200 and 13800 in test [5] (setting [16]). Also, the remaining NAD in test [7] was 10 nM (inactive). Moreover, the luciferase signal in [8] was 80 AU (inactive). Also, the z-score in [9] is 0.675 (inactive).

Broadly, the viability is a read-out of living cells in per cent, often relative to untreated cells. On to `CC(C)(C#N)c1cc(Cn2cncn2)cc(C(C)(C)C#N)c1`, for which the call in test [1], in test [2], in test [3] and in test [4] was inactive. Also, the fold change in [5] (setting [13]) is 0.875 (inactive) and 0.939 (inactive) and 0.952 (inactive); in [5] (setting [14]) it was 1 and 1.14. For the same molecule, the cell count in test [5] (setting [15]) was 8530 and 7350 and 9720; in [5] (setting [16]), 9750 and 7820 and 10200; in test [11], 7640. The molecule further registered an SSMD in test [11] of 1.85. The plate-normalised HSF1 focus index in test [11] was 1.07 (inactive). Further, the z-score was -0.386 (inactive) and -0.452 (inactive) and -0.582 (inactive) in test [6] (setting [17]); 0.599 and -0.518 and -0.151 in test [6] (setting [18]); 0.695 (inactive) and 0.735 (inactive) in test [9]. In addition, the viability is 109% (inactive) in [12] (at 0.000305 µM, OCI-C5x cells, with rucaparib 10 µM, 100% = cells with rucaparib alone); 102% (inactive) in test [12] (at 0.000305 µM, OCI-C5x cells, without rucaparib); 98.5% (active) in test [12] (at 0.000305 µM, OCI-P5x cells, with rucaparib 20 µM, 100% = cells with rucaparib alone); 90.6% (active) in [12] (at 0.000305 µM, OCI-P5x cells, without rucaparib); 107% (inactive) in test [12] (at 0.00122 µM, OCI-C5x cells, with rucaparib 10 µM, 100% = cells with rucaparib alone); 98.9% (active) in [12] (at 0.00122 µM, OCI-C5x cells, without rucaparib). The viability in test [12] (at 0.00122 µM, OCI-P5x cells, with rucaparib 20 µM, 100% = cells with rucaparib alone) was 102% (inactive); in test [12] (at 0.00122 µM, OCI-P5x cells, without rucaparib) it was 95.3% (active); in [12] (at 0.00488 µM, OCI-C5x cells, with rucaparib 10 µM, 100% = cells with rucaparib alone), 115% (inactive); in test [12] (at 0.00488 µM, OCI-C5x cells, without rucaparib) it was 107% (inactive); in test [12] (at 0.00488 µM, OCI-P5x cells, with rucaparib 20 µM, 100% = cells with rucaparib alone), 104% (inactive); in [12] (at 0.00488 µM, OCI-P5x cells, without rucaparib) it was 100% (inactive). Besides, the viability is 113% (inactive) in [12] (at 0.0195 µM, OCI-C5x cells, with rucaparib 10 µM, 100% = cells with rucaparib alone); 107% (inactive) in [12] (at 0.0195 µM, OCI-C5x cells, without rucaparib); 110% (inactive) in test [12] (at 0.0195 µM, OCI-P5x cells, with rucaparib 20 µM, 100% = cells with rucaparib alone); 104% (inactive) in [12] (at 0.0195 µM, OCI-P5x cells, without rucaparib); 105% (inactive) in test [12] (at 0.0781 µM, OCI-C5x cells, with rucaparib 10 µM, 100% = cells with rucaparib alone); 109% (inactive) in test [12] (at 0.0781 µM, OCI-C5x cells, without rucaparib). The viability in test [12] (at 0.0781 µM, OCI-P5x cells, with rucaparib 20 µM, 100% = cells with rucaparib alone) was 108% (inactive); in [12] (at 0.0781 µM, OCI-P5x cells, without rucaparib), 109% (inactive); in test [12] (at 0.313 µM, OCI-C5x cells, with rucaparib 10 µM, 100% = cells with rucaparib alone) it was 103% (inactive); in test [12] (at 0.313 µM, OCI-C5x cells, without rucaparib), 108% (inactive); in test [12] (at 0.313 µM, OCI-P5x cells, with rucaparib 20 µM, 100% = cells with rucaparib alone), 112% (inactive); in [12] (at 0.313 µM, OCI-P5x cells, without rucaparib), 113% (inactive). The viability in test [12] (at 1.25 µM, OCI-C5x cells, with rucaparib 10 µM, 100% = cells with rucaparib alone) was 115% (inactive); in test [12] (at 1.25 µM, OCI-C5x cells, without rucaparib), 115% (inactive); in test [12] (at 1.25 µM, OCI-P5x cells, with rucaparib 20 µM, 100% = cells with rucaparib alone), 111% (inactive); in test [12] (at 1.25 µM, OCI-P5x cells, without rucaparib), 112% (inactive); in test [12] (at 5 µM, OCI-C5x cells, with rucaparib 10 µM, 100% = cells with rucaparib alone), 130% (inactive); in test [12] (at 5 µM, OCI-C5x cells, without rucaparib) it was 115% (inactive). For the same molecule, the viability in test [12] (at 5 µM, OCI-P5x cells, with rucaparib 20 µM, 100% = cells with rucaparib alone) is 115% (inactive); in test [12] (at 5 µM, OCI-P5x cells, without rucaparib), 109% (inactive). In test [7], the remaining NAD was 10 nM (inactive).

(Values after PubChem BioAssay.)
